Records with an inconclusive call do not appear. Calls of active or inactive are those of the source. Calls come from the whole dose curve; as a rule, active = well fitted curve in the direction sought with a large enough effect; inconclusive = small, poorly fitted or top-dose-only effect, or another doubt; inactive = no such curve, though single readings can be large or run the other way.
experiment: Secondary Assay for Activators of Human Pyruvate Kinase M2 isoform - Cell Titer Glo Cytotoxicity for Probe SAR; conditions: HeLa viability, CellTiter-Glo ATP luminescence, 24 h; series mostly up to 58.2 µM; activity change, negative = cytotoxicity: at the top concentration; note: % of control where 0% means no effect
Description: NIH Chemical Genomics Center [NCGC]
Matthew G. Vander Heiden, M.D., Ph.D. [Harvard Medical School, 77 Avenue Louis Pasteur, Boston, MA 02115]
We have identified a series of activators of the M2 isoform of human pyruvate kinase. The assay described here examines the cytotoxicity of these compounds by measuring the total ATP content of Hela cells after 24 hrs of exposure to compound.
500 Hela cells/ 4ul in media (DMEM with high glucose, 10% FBS, 1x Pen Strep, 1x NEAA) were dispensed into a white solid 1536-microwell plate with a Thermo Multidrop. The plates were incubated at 37 degrees Celsius for 24 hours. The cells were then treated with compounds using the Kalypsys pin tool, delivering 23 nl of test compounds and the control doxorubicin. The plates were then incubated for an additional 24 hours at 37 degrees C after which 4 ul of Promega Cell-Titer Glo was dispensed using the Thermo Multidrop. The plates were incubated at room temperature for 10 min before reading luminescence on the Perkin Elmer ViewLux with images collected with 2x binning and a 5 sec exposure time.

Row | Structure (SMILES) | activity change, negative = cytotoxicity
1 | Cc1ccc(NS(=O)(=O)c2ccc3c(c2)CC(=O)N3)cc1C | -14.8% (inactive)
2 | Cc1cc(N2C(=O)c3ccccc3C2=O)no1 | -24% (inactive)
3 | O=C1CCc2cc(S(=O)(=O)Nc3cccc(Oc4ccccc4)c3)ccc2N1 | -9.43% (inactive)
4 | Cc1ccc(NS(=O)(=O)c2ccc3c(c2)NC(=O)CO3)cc1C | -14.6% (inactive)
5 | O=C1CCc2cc(S(=O)(=O)Nc3ccc(F)cc3)ccc2N1 | -16.1% (inactive)
6 | CC(=O)Nc1ccc(S(=O)(=O)Nc2ccc(C)c(C)c2)cc1 | -3.49% (inactive)
7 | CNc1cc2c(cc1S(=O)(=O)Nc1ccc(C)c(C)c1)CCC(=O)N2 | -25.8% (inactive)
8 | Cc1ccc(NS(=O)(=O)c2ccc3c(c2)CCC(C)(C)O3)cc1C | -9.19% (inactive)
9 | Cc1ccn2c(NCc3ccco3)c(-c3ccccc3)nc2c1 | -7.39% (inactive)
10 | Cc1ccc(NS(=O)(=O)c2cc3c(cc2/C=C/c2ccccc2)NC(=O)CO3)cc1C | -22.7% (inactive)
11 | Cc1cc2c(s1)c1cnn(Cc3ccccc3F)c(=O)c1n2C | -16.6% (inactive)
12 | Cn1c2cc(S(C)=O)sc2c2cnn(Cc3cccc(O)c3)c(=O)c21 (stereo not given) | -14.4% (inactive)
13 | O=C1c2ccccc2C(=O)N1c1cccc(Cl)c1 | -21.7% (inactive)
14 | O=C1c2ccccc2C(=O)N1C1CCCCC1 | -17.4% (inactive)
15 | O=C1c2ccccc2C(=O)N1Cc1ccncc1 | -13.8% (inactive)
16 | O=C1c2ccccc2C(=O)N1Cc1ccccn1 | -8.82% (inactive)
17 | Cc1ccc(NS(=O)(=O)c2ccc3ccccc3c2)cc1C | -4.57% (inactive)
18 | Cc1ccc(NS(=O)(=O)c2ccc(Cl)cc2)cc1C | -4.87% (inactive)
19 | CN(C)c1cccc(S(=O)(=O)N2CCN(S(=O)(=O)c3ccc4c(c3)OCCO4)CC2)c1 | -1.98% (inactive)
20 | Cc1ccc(NS(=O)(=O)c2cc3c(cc2Cl)CCC(=O)N3)cc1Cl | -21.2% (inactive)

Row | Structure (SMILES) | activity change, negative = cytotoxicity
21 | N#Cc1cccc(NS(=O)(=O)c2ccc3c(c2)CCC(=O)N3)c1 | 6.98% (inactive)
22 | Cc1ccc2nc(-c3cccs3)c(Nc3ccccc3)n2c1 | -11% (inactive)
23 | Cc1cc(C)n2c(Nc3ccccc3)c(-c3ccc(C)o3)nc2n1 | -18% (inactive)
24 | Cc1ccc(Nc2c(-c3ccc(C)o3)nc3ccccn23)cc1 | -18.4% (inactive)
25 | Cc1ccc(NS(=O)(=O)c2cc3c(cc2N2CCCCC2)NC(=O)CC3)cc1C | -17.1% (inactive)
26 | CC(=O)N1c2ccc(S(=O)(=O)Nc3ccc(C)c(C)c3)cc2CC1C (stereo not given) | -24.5% (inactive)
27 | Cc1ccc(-c2nc3cnccn3c2Nc2ccc(C(C)C)cc2)o1 | -17.3% (inactive)
28 | O=C1CCc2cc(S(=O)(=O)Nc3ccc(Cl)c(Cl)c3)ccc2N1 | -17.3% (inactive)
29 | Cc1ccccc1Nc1c(-c2ccc(Cl)s2)nc2ccccn12 | -12.1% (inactive)
30 | CC(C)Nc1cccc(S(=O)(=O)N2CCCN(S(=O)(=O)c3ccc4c(c3)OCCO4)CC2)c1 | -20.5% (inactive)
31 | O=C1c2ccccc2C(=O)N1c1cccc2ncccc12 | -7.26% (inactive)
32 | COc1ccccc1OC1=NS(=O)(=O)c2ccccc21 | 7.83% (inactive)
33 | Cc1ccc(N[S+](=O)([O-])c2cc3c(cc2CCc2ccccc2)NC(=O)CO3)cc1C | -10.3% (inactive)
34 | O=C1c2ccccc2C(=O)N1c1cccc(=O)[nH]1 | 1.18% (inactive)
35 | COc1ccc(N2C(=O)c3ccccc3C2=O)cc1 | 0.623% (inactive)
36 | Cc1ccc(NS(=O)(=O)c2cc3c(cc2Cl)CCC(=O)N3)cc1C | -10.4% (inactive)
37 | O=C1CCc2cc(S(=O)(=O)Nc3ccccc3Cl)ccc2N1 | -10.2% (inactive)
38 | CNc1cccc(S(=O)(=O)N2CCCN(S(=O)(=O)c3ccc4c(c3)OCCO4)CC2)c1 | -19.6% (inactive)
39 | COc1cccc(Cn2ncc3c4sc(S(C)=O)cc4n(C)c3c2=O)c1 (stereo not given) | -2.09% (inactive)
40 | CSc1cc2c(s1)c1cnn(Cc3cccc(N)c3)c(=O)c1n2C | -21.7% (inactive)
